The entries come from a sample that favours hits as a whole.
Tb PYK inh – qHTS of Trypanosoma Brucei Inhibitors; pyruvate kinase (Trypanosoma brucei), Q57TT1; TbPYK enzyme, Kinase-Glo Plus ATP luminescence, 45 min; Potency, µM (titrated, usually from 76.8 µM), for inactives: at the top dose activity, negative = inhibition, most hits filed as inhibitors; actives 0.12% (n = 410,000); AID 624173, 2012; also: potency is read from the fitted curve at half-maximal effect; % is scaled to controls: 0 for no effect and ±100 for the full control effect; nearly all actives have a fitted effect of over 50% in size
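Enzyme and substrate buffer are dispensed first and compound is pin-transferred. ADP at 130 uM final then starts the reaction, which runs 45 min at room temperature. Detection reagent is added for 10 min before luminescence is imaged.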
FBPA Giardia inh – qHTS Assay for Inhibitors of Fructose-1,6-bisphosphate Aldolase from Giardia Lamblia | purified Giardia FBPA | Potency, µM (series often up to 59.6 µM), without a hit: at the top dose activity, negative = inhibition, usual class: inhibitors | actives 0.71% (n = 290,000); also: potency is read from the fitted curve at half-maximal effect; % is scaled to controls: 0 for no effect and ±100 for the full control effect; nearly all actives have a fitted effect of over 55% in size
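Giardia FBPA (40 nM reagent) was preincubated 10 min at RT with compound (up to 57.5 uM final), then substrate plus GAPDH/TPI/NAD/arsenate coupling system with diaphorase/resazurin was added; resorufin fluorescence (525/598 nm) was read after 20 min.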
Shiga inhibitor – A qHTS for Small Molecule Inhibitors of Shiga Toxin; Vero cells, Shiga toxin protein synthesis inhibition reporter; actives 9.2% (n = 290,000); AID 2315, 2010; inhibition, % at 38.7 µM; in the data active = inhibition mostly above about 28%, no sharp cut-off; inactive = mostly below about 43%; also: 0% is about no effect
RE007 growth inh – qHTS Assay for Inhibitors of the HIV-1 protein Vpr. S. pombe RE007 Vpr strain, BacTiter-Glo ATP luminescence, 24 h. Potency, µM (doses to about 92.2 µM), for inactives: top-dose activity change, negative = less growth, most hits filed as inhibitors. actives 0.21% (n = 360,000). AID 651644, 2012; active = well fitted falling curve with a large enough effect; inconclusive = small, poorly fitted or top-dose-only effect; inactive = no such curve, though single readings can be large or run the other way; also: potency is read from the fitted curve at half-maximal effect; % is scaled to controls: 0 for no effect and ±100 for the full control effect; nearly all actives have a fitted effect of over 50% in size
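Fission yeast RE007 carrying one integrated HIV-1 vpr copy, seeded at OD 0.01 in PMG+AL medium with 23 nL pinned compound. Grown 24 h at 30 degrees; viability read by BacTiter-Glo luminescence after 5 min.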
LmPK inh – qHTS Assay for Inhibitors of Leishmania Mexicana Pyruvate Kinase (LmPK) | Q27686 | purified LmPK, Kinase-Glo ATP luminescence, 1 h | Potency, µM (series often up to 57.5 µM), for inactives: at the highest dose activity change, negative = inhibition, actives largely listed as inhibitors | actives 0.37% (n = 290,000); also: potency is read from the fitted curve at half-maximal effect; % is scaled to controls: 0 for no effect and ±100 for the full control effect
Target sequence (Q27686 whole entry, looked up): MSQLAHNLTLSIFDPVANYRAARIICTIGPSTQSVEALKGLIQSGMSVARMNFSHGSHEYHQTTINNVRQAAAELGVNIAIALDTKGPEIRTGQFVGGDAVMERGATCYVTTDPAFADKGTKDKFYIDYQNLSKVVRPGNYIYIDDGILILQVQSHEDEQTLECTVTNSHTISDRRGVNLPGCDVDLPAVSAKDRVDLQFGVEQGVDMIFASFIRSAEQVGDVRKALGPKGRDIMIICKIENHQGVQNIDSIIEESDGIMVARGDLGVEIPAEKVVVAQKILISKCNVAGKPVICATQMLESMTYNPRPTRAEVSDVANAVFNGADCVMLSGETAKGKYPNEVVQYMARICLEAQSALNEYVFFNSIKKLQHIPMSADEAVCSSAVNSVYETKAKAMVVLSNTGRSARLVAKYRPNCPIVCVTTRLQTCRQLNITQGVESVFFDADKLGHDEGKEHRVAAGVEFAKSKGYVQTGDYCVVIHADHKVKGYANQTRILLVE
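Screened at intermediate enzyme activity to detect both inhibitors and activators: LmPK at 0.1 nM, with a 0.5 nM enzyme column as activation reference. PEP 0.5 mM, ADP 0.1 mM; ATP detected by luminescence after 1 h.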
CHX counter – Cycloheximide Counterscreen for Small Molecule Inhibitors of Shiga Toxin; max response, %; cell reporter, cycloheximide protein synthesis inhibition counterscreen; actives 12% (n = 300,000); in the data active = max response mostly above about 13%, no sharp cut-off; inactive = mostly below about 14%; also: read at 38.3 µM for the half of the compounds with a filed dose; 0% is about no effect
Numbers without * were called inactive; ? = inconclusive; / = no result shown; [ ] = dose if it differs, or a comment. Unless noted, calls follow the shape of the dose curve; as a rule, active = well fitted curve in the direction sought with a large enough effect; inconclusive = small, poorly fitted or top-dose-only effect, or another doubt; inactive = no such curve, though single readings can be large; an effect the other way counts as inactive or inconclusive.

SMILES	Tb PYK inh	FBPA Giardia inh	Shiga inhibitor	RE007 growth inh	LmPK inh	CHX counter
CCCCCCOC(=O)Sc1nc2ccccc2o1	/	-13%	43*	1%[3.69 µM]	3%	29*
CC(=O)Nc1cccc(C(=O)NCCc2ccco2)c1	0%	-1%	78*	-14%	-12%	26*
COc1cc2cc(CN(Cc3nnnn3Cc3ccco3)C3CCCCC3)c(=O)[nH]c2cc1OC	2%	10µM*	-14	20%	16%	5
CCN(CC)c1cc(Oc2ccccc2)ncn1	0%	-3%	73*	-12%	-5%	19*
CN(C1CCCCC1)S(=O)(=O)c1ccc2c(c1)c(=O)c(C(=O)N1CCN(c3ccccc3F)CC1)cn2C	2%	/	/	/	/	/
Cc1ccccc1CNC(=O)c1cnc2sc(N3CCOCC3)nn2c1=O	-9%	/	/	/	/	/
O=c1c2c3c(sc2nnn1Cc1ccc(F)cc1)CCCC3	0%	/	/	/	/	/
COc1cc(NC(=O)Cn2c(=O)n(CC(=O)NCCc3ccc(OC)c(OC)c3)c(=O)c3sccc32)cc(OC)c1	-2%	/	/	/	/	/
Cc1ccc(C2C(C(=O)c3cccs3)=C(O)C(=O)N2c2ccc(S(N)(=O)=O)cc2)cc1 (configuration not stated)	-4%	-7%	40	-7%	4%	25*
COc1ccc(CNC(=O)COc2cc(=O)n(C)c3ccccc23)cc1	-12%	-6%	17	7%	-4%	-9
N#Cc1ccc(/C=C(\C(=O)C(=O)O)c2ccc3ccccc3n2)cc1	-1%	-11%	74*	-9%	-3%	57*
Clc1ccccc1Sc1cnc2ccccc2n1	0%	-4%	23	22%	-5%	22*
CCOC1=NN(c2ccc(Cl)cc2)C(=O)/C1=C\N(C)C	1%	3%	24	-6%	-9%	12
CCN(CC)C(=O)Cn1c(=O)n(CCCCCC(=O)NCc2ccc(C)cc2)c(=O)c2sccc21	-10%	/	/	/	/	/
Brc1ccccc1OCCCN1CCOCC1	-15%	-8%	50*	6%	0%	32*
Cc1nn(Cc2ccc(F)cc2)c(Cl)c1/C=N/NC(=O)c1cccnc1	5%	2%	22	8%	0%	5
O=[N+]([O-])c1cccc(-c2csc(Nc3ccccc3)n2)c1	0%	-6%	91*	?	5%	68*
O=S(=O)(Oc1ccc(Cl)cc1)c1cccc2cccnc12	-2%	-20%	35	0%	6%	16*
COc1ccc(NC(=O)Nc2ncccc2C)cc1	-9%	0%	63*	-1%	-1%	20*
COc1cc(NC(=O)c2cc([N+](=O)[O-])ccc2N2CCOCC2)ccc1NC(=O)c1ccco1	3%	/	-5	-10%	-6%	-1
C=CCN=c1scc(-c2ccc3c(c2)NC(=O)CO3)n1/N=C(\C)c1ccccn1	3%	4%	-4	6%	3%	10
COc1ccc(C(=O)NCC2OCCc3ccccc32)c(O)c1 (configuration not stated)	6%	-7%	47*	-22%	-13%	23*
Clc1ccc(N/N=C/c2ccncc2)cc1Cl	-4%	7%	60*	-3%	1%	38*
COc1cccc(C(=O)CSc2nnnn2C2CCCCC2)c1	3%	-1%	59*	-2%	1%	28*
Cc1sc2ncnc(N/N=C/c3cccc(O)c3)c2c1C	-7%	-22%	29*	8%	-2%	42*
COc1ccc(OC)c(-n2c3c(cc(-c4nc(-c5ccc(Cl)cc5)cs4)c2=O)C(=O)CC(C)(C)C3)c1	-9%	/	/	/	/	/
O=C(NCC1CCCCC1)c1ccc(F)cc1Cl	5%	1%	89*	4%	-5%	57*
COc1ccccc1N1CCN(C(=O)c2ccc(CS(=O)(=O)c3ccccc3OC)o2)CC1	7%	8%	10	11%	1%	15*
NC(=O)C1CCN(C(=O)COc2ccc3ccccc3c2Br)CC1	-5%	/	13	-1%	0%	6
O=S(=O)(Oc1ccc(Cl)cc1)c1ccccc1	/	-27%	21*	/	/	21*

From PubChem
